Screening data from PubChem.
This is a sample that favours compounds with a hit; in the whole collection about 3.9% have one here.
Peg3 promoter – Peg3 promoter activity inhibition; HeLa PEG-Prom luciferase reporter, luminescence, overnight; hit rate 1.7% among 360,000; AID 588405; inhibition, % at 20 µM;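 active means inhibition of at least 50% at 20 µM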
HIF-2a block – blocks HIF-2a reporter activity; 786-0 RCC cells HIF-2a reporter, luciferase luminescence, overnight; inhibition, % at 18.8 µM; hit rate 0.72% among 360,000;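 active means inhibition of the luminescence signal of 40% or more relative to plate controls, in a single-dose primary screen at 18.75 µM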
TROY signal inh – blocks TROY-dependent signaling in reporter cells; Q293 LMP1-TROYcd NF-kB luciferase reporter, 4 h; inhibition, % at 10 µM; hit rate 0.98% among 360,000; AID 1347056;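 active means compounds whose plate-normalised and pattern-corrected inhibition of the luciferase reporter signal at the single screening dose is 50% or more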
TWEAK Fn14 block – blocks TWEAK-Fn14 interaction in a reporter cell assay | AID 1159606 | inhibition, % at 10 µM | TWEAK-stimulated Fn14 reporter cells, luciferase luminescence, 8 h | hit rate 2% among 360,000; in the data active means inhibition above about 50%
KKLEB cytotox – reduces viability of KKLEB cystic fibrosis airway cells. KKLEB CF airway cells viability, ATPlite luminescence, overnight; hits give low values; cells stimulated with P. aeruginosa culture filtrate. activity change (cytotoxicity), % at 5 µM. hit rate 0.36% among 360,000;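 active means corrected activity change at or below -50% at 5 µM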
CF NFkB inh – cystic fibrosis NF-kB activation inhibition; KKLEB NF-kB-GFP reporter, PAF-induced, GFP fluorescence overnight; AID 588850; hit rate 0.86% among 360,000; inhibition, % at 5 µM;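 active means at least 50% inhibition at 5 µM, scaled per plate between neutral and stimulator controls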;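 further: PAF is a Pseudomonas aeruginosa culture filtrate used as stimulus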
Large screens that a line does not name were inactive.

Cc1cc(C(=O)CSc2nnc(N)s2)c(C)n1Cc1ccco1	none
Cc1ccc(CNC(=S)Nc2ccc3c(c2)c(=O)n(C)n3Cc2cccc(C(F)(F)F)c2)cc1	TROY signal inh 61, TWEAK Fn14 block 57
CC[C@@]1(C(=O)OC)N[C@H](CN(C)S(=O)(=O)c2ccc(C(F)(F)F)cc2)[C@@H]2C(=O)N(C)C(=O)[C@@H]21	TWEAK Fn14 block 83
COc1ccccc1CNC(=O)CSc1nn2c(=O)c(C(C)(C)C)nnc2s1	none
Cc1cccc(C(=O)OCC(=O)Nc2c(C)nn(-c3ccccc3)c2C)c1O	none
CCN(CC(=O)c1c(N)n(C)c(=O)n(C)c1=O)c1cccc2ccccc12	TROY signal inh 57, TWEAK Fn14 block 99
Cc1onc(-c2ccccc2)c1NC(=O)OC(C)c1cccnc1 (configuration not stated)	TWEAK Fn14 block 87
CCCCCCc1cc2cc(/C(N)=N/NC(=O)c3ccncc3)c(=O)oc2cc1O	none
CCN(CC)S(=O)(=O)c1ccc(N2CCOCC2)c(NC(=O)c2nn(C)c(=O)c3ccccc23)c1	none
COc1ccc(NC(=O)CSc2nnc(-c3cccs3)n2-c2ccccc2)cc1	TWEAK Fn14 block 54.2
O=C(NCC1CCN(C(=O)c2ccc([N+](=O)[O-])cc2)CC1)c1ccc([N+](=O)[O-])cc1	none
COc1cccc(CNC(=O)c2cc(S(=O)(=O)N3CCCCC3)ccc2C)c1	none
NNc1nc2cc3c(cc2s1)OCCO3	TWEAK Fn14 block 53
Cc1ccccc1CNC(=O)/C=C\C(=O)O	TROY signal inh 75
COc1ccc(S(=O)(=O)Nc2ccccc2C(=O)Nc2nc(-c3ccc(F)cc3)cs2)cc1OC	TROY signal inh 59, TWEAK Fn14 block 92, CF NFkB inh 52
CN(Cc1cn[nH]c1-c1ccc2c(c1)OCO2)C1CCOCC1	none
O=S(=O)(CCSc1ccccn1)c1nc2ccccc2s1	Peg3 promoter 59.6, TWEAK Fn14 block 61.2
CC1CC2=C(C(=O)O1)C(c1ccc(Cl)cc1)Nc1ccccc1N2 (configuration not stated)	none
Cc1nc(NC(=O)/C=C/c2ccccc2)n[nH]1	Peg3 promoter 92.3, TWEAK Fn14 block 86.2
Cc1cc(O)c(-c2n[nH]c3c2C(c2cccc(O)c2)N(Cc2cccnc2)C3=O)cc1Cl (configuration not stated)	TROY signal inh 63.0
CC(C(O)c1ccc(O)cc1)N1CCC(Cc2ccccc2)CC1 (configuration not stated)	none
COc1ccc(/C=C2\Oc3cc(OCC(=O)N4CCC(C(=O)O)CC4)ccc3C2=O)c(OC)c1OC	none
Cc1c(N=C2N=C(NC(=O)c3ccc(F)cc3)c3ccccc32)c(=O)n(-c2ccccc2)n1C	Peg3 promoter 62.9
O=C(Nc1ccccc1O)C(c1ccccc1)c1ccccc1	TWEAK Fn14 block 64
C[C@@H]1CN([C@H](C)CO)C(=O)CCCn2nncc2CO[C@@H]1CN(C)S(=O)(=O)c1ccc(-n2cccn2)cc1	none
COc1ccc(N2C(=O)N3[C@H](c4ccc(Cl)cc4)[C@@H]4C(=O)N(C5CCCCC5)C(=O)[C@@H]4[C@]3(Cc3ccc(Cl)cc3)C2=O)cc1	none
Nc1ccccc1O	CF NFkB inh 53.3
O=C(NS(=O)(=O)c1ccccc1)c1cccc(Br)c1	none
CC1CC(C)CN(C(=O)COC(=O)Cc2c[nH]c3ccccc23)C1 (configuration not stated)	none
Cc1ccc(C2/C(=C(/O)c3cnn(-c4ccccc4)c3C)C(=O)C(=O)N2CCN2CCOCC2)o1 (configuration not stated)	none
O=C(NC1CCCCC1)c1noc2c1CCCCC2	TWEAK Fn14 block 55
CC(=O)c1cccc(NC(=O)c2cccc3c(-c4cccc(C(N)=O)c4)coc23)c1	Peg3 promoter 98, TROY signal inh 64, TWEAK Fn14 block 83
O=[N+]([O-])c1ccc(N2CCN(C(=S)NCc3ccc(Cl)cc3)CC2)cc1	TWEAK Fn14 block 64
COC(=O)[C@H](CC(C)C)NC(=O)Nc1ccc2c(c1)OCCO2	TWEAK Fn14 block 66
CCN1CCN(Cc2ccc(NC(=O)c3ccc(C)c(NC(=O)c4nccnc4N)c3)cc2C(F)(F)F)CC1	Peg3 promoter 80.5, CF NFkB inh 70.6
Cc1ccc(/C=N/Nc2nc(C(C)(C)C)cs2)o1	none
CCN1C(=O)CC(C(C)C)N(C2CCCC2)c2nc(Nc3ccc(C(=O)NC4CCN(C)CC4)cc3OC)ncc21 (configuration not stated)	Peg3 promoter 66
CC/C(=N/Nc1ccccc1)c1cnnc(-c2ccccc2)n1	KKLEB cytotox -51
COc1ccc(/C=C/C(=O)Nc2ccccc2C(=O)O)cc1	TROY signal inh 53.5, TWEAK Fn14 block 86.8
CC(=O)c1cccc(Nc2nc(-c3cccc([N+](=O)[O-])c3)cs2)c1	none
CCN(CC)CCCC(C)n1c(C)cc(C(=O)NS(=O)(=O)c2ccc(C)cc2)c1C (configuration not stated)	none
Cc1cc(Br)cc(/C=N/NC(=O)c2ccc3c(c2)OCO3)c1O	none
Cc1cc2ncc(-c3ccccc3)nc2cc1C	none
Cc1cccc(N=Nc2ccc(O)c3ncccc23)c1	TWEAK Fn14 block 90.1
CCOC(=O)N1CCN(C2=C(NS(=O)(=O)c3ccc(Br)cc3)C(=O)c3ccccc3C2=O)CC1	CF NFkB inh 58
O=C(O)C1CCC(CNCc2ccncc2)CC1 (configuration not stated)	none
Cc1cc(C(=O)NNS(=O)(=O)c2cc(C(=O)O)ccc2Cl)c(C)n1-c1ccccc1	HIF-2a block 64
O=c1c2c(-c3ccccc3)csc2nc2c3ccccc3c(NCCN3CCOCC3)nn12	Peg3 promoter 108
COC(=O)c1sccc1NC(=O)CSc1ccccc1NS(=O)(=O)c1ccc(Br)cc1	TROY signal inh 52, TWEAK Fn14 block 53
Cc1ccc(/C=C2\CCOC2=O)cc1	none
CCOC(=O)c1sc2nc(-c3cccnc3)ccc2c1N	none
CC(CN1CCN(CC(C)C(=O)c2ccccc2)CC1)C(=O)c1ccccc1 (configuration not stated)	none
CC(=O)c1ccc(NC(=O)CSc2nc(Nc3ccccc3)nc(N3CCOCC3)n2)cc1	none
COc1ccc2[nH]c(=O)c(CN(CC3CCCO3)C(=O)Nc3ccc(F)cc3)cc2c1 (configuration not stated)	Peg3 promoter 77
Cc1ccc2nc(N(CCCN(C)C)C(=O)CCc3ccccc3)sc2c1	Peg3 promoter 53
CC(C)C[C@@H](CN1CCC[C@H]1CN1C(=O)C(=O)NC[C@@H]1Cc1ccccc1)N1C[C@H](Cc2ccc(O)cc2)N(CC2CCCCC2)C(=O)C1=O	none (no result: Peg3 promoter, KKLEB cytotox, CF NFkB inh)
O=C(CSc1nc(-c2ccccc2)c(-c2ccccc2)o1)NCCCO	none
COc1cccc(CN2CCN(C3CCN(c4ccccc4F)CC3)CC2CCO)c1 (configuration not stated)	none
CC1CCCN(C(=O)CN(C)S(=O)(=O)c2cccc3nsnc23)C1 (configuration not stated)	none
O=C(CN1c2ccccc2Sc2ccccc21)NNC(=S)Nc1ccc(Cl)cc1	none
COC(=O)C(CCSC)NC(=O)/C=C/c1ccc(OC)cc1 (configuration not stated)	none
COc1cccc(-c2sc3cc(OC)c(OC)cc3c2-c2ccc(OCCN3CCCCC3)cc2)c1	Peg3 promoter 97
